Source: PubChem BioAssay
A number with no mark means an inactive call. The list shows a part of the results. Calls of active or inactive are those of the source.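 The calls were made as follows, unless noted: active = inhibition above the hit cutoff set in the earlier primary screen (cut at about 27% in these data); inactive = the rest.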

What was measured:
[1] = molecular target: Protein phosphatase methylesterase 1 (Homo sapiens) (UniProt Q9Y570); assay: human PME-1 methylesterase inhibition confirmation – biochemical, fluorescence polarization, FP-Rh probe, triplicate (AID 2171); conditions: recombinant PME-1, FP-Rh probe fluorescence polarization; at 5.9 µM; active compounds read high;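 also: 0% = enzyme with DMSO and 100% = wells lacking PME-1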
[2] = molecular target: Nuclear receptor coactivator 3 (Homo sapiens) (UniProt Q9Y6Q9); assay: NCOA3 GAL4-fusion reporter inhibition – cell-based, luminescence, quadruplicate, confirmation (AID 588792;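 active = mean inhibition over 43.08%, the solvent-only control mean plus 3 SD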;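 also: 0% = DMSO treated cells and 100% = gossypol at 36 µM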); conditions: HEK293 GAL4-SRC3 luciferase reporter, at 3.6 µM, active compounds read high
[3] = test system: transactivating tegument protein VP16 (Human herpesvirus 1), Gal4-VP16 luciferase reporter; assay: repression of VP16-driven luciferase reporter – cell-based, luminescence, high throughput, counter-screen for SRC3 inhibitor project (AID 588794; in the data active = inhibition above about 30%); conditions: mammalian cells, at 3.6 µM, active compounds read high
[4] = molecular target: Nuclear receptor coactivator 1 (Homo sapiens) (UniProt Q15788); assay: NCOA1 GAL4-fusion reporter inhibition – cell-based, luminescence, quadruplicate, confirmation (AID 588820;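 active = mean inhibition above 46.68%, the untreated control wells mean plus 3 SD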;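 also: 0% = DMSO wells and 100% = gossypol 36 µM treated wells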); conditions: HEK293 GAL4-SRC1 luciferase reporter, at 3.6 µM, active compounds read high
[5] = repression of VP16-driven luciferase reporter – cell-based, luminescence, high throughput, counter-screen for SRC1 inhibitor project (AID 588824; in the data active = inhibition above about 25%); conditions: cell-based VP16 transactivation luciferase luminescence; at 3.6 µM; active compounds read high
[6] = StAR promoter reporter inhibitors, counter-screen for LRH-1 inverse agonist project, cell-based, luminescence, high throughput (AID 651611; in the data active = inhibition above about 28%); conditions: StAR promoter luciferase reporter counterscreen, at 3.6 µM, active compounds read high
[7] = molecular target: Nuclear receptor subfamily 5 group A member 2 (Homo sapiens) (UniProt O00482); assay: NR5A2 activity suppression in reporter cells – cell-based, luminescence, confirmation (AID 651613; in the data active = inhibition above about 42%;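 also: HEK293T cells co-transfected with LRH-1 and StAR promoter luciferase reporter; 0% = vehicle wells and 100% = parental cells lacking receptor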); conditions: cell-based LRH-1 luciferase reporter, inverse agonism; at 3.6 µM; active compounds read high
[8] = molecular target: Steroidogenic factor 1 (Homo sapiens) (UniProt Q13285); assay: inverse agonism at SF1 nuclear receptor – cell-based, luminescence, high throughput, counter-screen for LRH-1 inverse agonist project (AID 651614; in the data active = inhibition above about 44%;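 also: cells cotransfected with StAR promoter reporter and SF1 expression vector; 0% = vehicle on cells with receptor and 100% = vehicle on cells lacking receptor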); conditions: cell-based SF1 luciferase reporter, at 3.6 µM, active compounds read high
[9] = compounds suppressing VP16-driven luciferase signal – cell-based, luminescence, high throughput, counter-screen for LRH-1 inverse agonist project (AID 651615; in the data active = inhibition above about 33%); conditions: Gal4-VP16 luciferase reporter cells, at 3.6 µM, active compounds read high
[10] = test system: transactivating tegument protein VP16 (Human herpesvirus 1); assay: compounds suppressing VP16-driven luciferase signal – cell-based, luminescence, single concentration, counter-screen for SRC2 inhibitor project (AID 652007; in the data active = inhibition above about 36%); conditions: cell-based VP16 transactivation luciferase reporter, at 8.9 µM, active compounds read high
[11] = molecular target: Nuclear receptor coactivator 2 (Homo sapiens) (UniProt Q15596); assay: inhibition of GAL4-SRC2 driven luciferase expression – cell-based, luminescence, HEK293, triplicate, confirmation (AID 652008;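 active = mean inhibition above 46.5%, the solvent-only control mean plus 3 SD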;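 also: 0% = DMSO-treated cells and 100% = Gossypol at 36 µM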); conditions: HEK293 GAL4-SRC2 luciferase reporter, at 8.9 µM, active compounds read high
[12] = molecular target: Serine protease HTRA1 (Homo sapiens) (UniProt Q92743); assay: confirming inhibition of human HTRA1 – biochemical, fluorescence polarization, confirmation (AID 540248;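 active = mean inhibition over three repeats above a set limit taken from the earlier primary screen, cut at about 37% in these data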;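 also: 0% = HTRA1 with DMSO and 100% = wells lacking HTRA1; inhibitors block probe binding so polarization drops and inhibition rises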); conditions: recombinant HTRA1, FP-rhodamine activity-based probe, at 5.96 µM, active compounds read high
[13] = molecular target: Oxytocin receptor (Homo sapiens) (UniProt P30559); assay: oxytocin receptor activation, retest of hits – fluorescence, CHO-OTR cells, triplicate, confirmation (AID 434963;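 active = mean activation above about 20% derived from the earlier single-dose screen, limit read from the data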;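 also: peak over minimum fluorescence ratio per well during a 100 second FLIPR read; 0% = DMSO alone and 100% = oxytocin high control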); conditions: Fluo-8 calcium fluorescence, agonist, at 3 µM, active compounds read high
[14] = molecular target: Vasopressin V1a receptor (Homo sapiens) (UniProt P37288); assay: activators of vasopressin V1R in CHO cells – cell-based, triplicate, fluorescence, counter-screen for OXTR agonist project (AID 434991;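 active = mean activation over triplicate exceeds the hit threshold set in the earlier primary screen, cut at about 20% in these data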;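 also: peak over basal fluorescence ratio within a 100 second read; 0% = DMSO alone and 100% = 3 nM vasopressin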); conditions: Fluo-8 calcium fluorescence, at 3 µM, active compounds read high
[15] = molecular target: Insulin-degrading enzyme (Homo sapiens) (UniProt P14735); assay: cellular IDE Abeta-cleavage inhibition – fluorescence polarization, HEK cells, FAbetaB substrate, confirmation (AID 435028;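 active = mean inhibition across triplicate wells above the cutoff set by the earlier primary insulin-degrading enzyme screen, cut at about 16% in these data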;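 also: 0% = DMSO wells and 100% = 60 µM reference IDE inhibitor Ii1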); conditions: at 5.59 µM, active compounds read high
[16] = HEK cell viability loss – luminescence, cytotoxicity control for IDE inhibitor project (AID 449730; in the data active = inhibition above about 22%;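 also: 0% = vehicle wells and 100% = reference cytotoxic drug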); conditions: HEK293 cytotoxicity, ATP luminescence; at 5.59 µM; active compounds read high

Steroidogenic factor 1 (Homo sapiens), sequence (Q13285 whole entry, looked up, the tested form may be a part): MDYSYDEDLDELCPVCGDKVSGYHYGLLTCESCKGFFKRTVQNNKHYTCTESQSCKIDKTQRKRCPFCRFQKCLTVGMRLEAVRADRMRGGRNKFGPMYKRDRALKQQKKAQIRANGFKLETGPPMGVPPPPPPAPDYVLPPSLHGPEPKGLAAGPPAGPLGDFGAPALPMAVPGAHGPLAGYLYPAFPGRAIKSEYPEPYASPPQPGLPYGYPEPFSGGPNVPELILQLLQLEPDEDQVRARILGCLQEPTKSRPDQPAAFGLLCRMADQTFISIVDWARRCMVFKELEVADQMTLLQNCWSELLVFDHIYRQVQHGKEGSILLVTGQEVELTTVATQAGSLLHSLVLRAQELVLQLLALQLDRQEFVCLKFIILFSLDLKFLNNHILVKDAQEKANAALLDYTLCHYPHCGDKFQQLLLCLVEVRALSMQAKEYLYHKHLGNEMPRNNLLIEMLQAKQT
Nuclear receptor coactivator 3 (Homo sapiens), sequence (Q9Y6Q9 whole entry, looked up, the tested form may be a part): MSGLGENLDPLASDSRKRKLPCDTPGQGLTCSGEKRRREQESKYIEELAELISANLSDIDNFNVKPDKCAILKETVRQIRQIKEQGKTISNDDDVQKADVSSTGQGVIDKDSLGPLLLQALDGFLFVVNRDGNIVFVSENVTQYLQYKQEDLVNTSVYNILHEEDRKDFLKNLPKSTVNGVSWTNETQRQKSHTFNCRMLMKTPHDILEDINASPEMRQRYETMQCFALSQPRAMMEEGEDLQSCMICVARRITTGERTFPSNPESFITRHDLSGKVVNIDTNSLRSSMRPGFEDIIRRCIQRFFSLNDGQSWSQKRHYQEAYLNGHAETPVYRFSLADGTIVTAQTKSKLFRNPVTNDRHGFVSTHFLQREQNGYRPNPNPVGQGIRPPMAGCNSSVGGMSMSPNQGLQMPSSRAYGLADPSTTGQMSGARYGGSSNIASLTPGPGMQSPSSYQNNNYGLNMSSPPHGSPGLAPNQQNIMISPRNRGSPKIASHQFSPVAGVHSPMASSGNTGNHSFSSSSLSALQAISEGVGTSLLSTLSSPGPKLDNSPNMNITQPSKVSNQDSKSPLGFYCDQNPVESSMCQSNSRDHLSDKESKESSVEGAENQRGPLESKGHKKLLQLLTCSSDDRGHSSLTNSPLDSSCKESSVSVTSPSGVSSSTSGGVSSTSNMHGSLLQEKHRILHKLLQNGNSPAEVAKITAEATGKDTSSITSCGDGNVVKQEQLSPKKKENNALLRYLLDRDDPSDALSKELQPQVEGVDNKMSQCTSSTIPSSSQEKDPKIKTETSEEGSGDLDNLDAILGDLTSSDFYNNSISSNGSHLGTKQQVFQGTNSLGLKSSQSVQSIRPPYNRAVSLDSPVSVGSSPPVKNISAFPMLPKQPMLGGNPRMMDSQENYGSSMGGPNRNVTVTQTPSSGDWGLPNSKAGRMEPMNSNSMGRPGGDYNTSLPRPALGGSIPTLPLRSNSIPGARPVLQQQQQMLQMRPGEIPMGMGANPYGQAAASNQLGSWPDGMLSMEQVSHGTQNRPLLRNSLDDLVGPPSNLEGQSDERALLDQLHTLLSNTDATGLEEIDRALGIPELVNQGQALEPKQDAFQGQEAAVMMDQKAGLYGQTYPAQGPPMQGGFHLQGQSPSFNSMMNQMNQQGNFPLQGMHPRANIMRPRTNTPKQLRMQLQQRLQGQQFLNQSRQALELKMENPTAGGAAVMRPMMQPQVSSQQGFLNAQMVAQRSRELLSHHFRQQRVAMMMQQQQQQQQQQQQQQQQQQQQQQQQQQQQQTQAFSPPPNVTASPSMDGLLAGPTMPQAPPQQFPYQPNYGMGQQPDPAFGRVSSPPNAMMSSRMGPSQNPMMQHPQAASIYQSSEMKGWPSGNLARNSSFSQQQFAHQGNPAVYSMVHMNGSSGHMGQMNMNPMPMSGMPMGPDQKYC
Nuclear receptor subfamily 5 group A member 2 (Homo sapiens), sequence (O00482 whole entry, looked up): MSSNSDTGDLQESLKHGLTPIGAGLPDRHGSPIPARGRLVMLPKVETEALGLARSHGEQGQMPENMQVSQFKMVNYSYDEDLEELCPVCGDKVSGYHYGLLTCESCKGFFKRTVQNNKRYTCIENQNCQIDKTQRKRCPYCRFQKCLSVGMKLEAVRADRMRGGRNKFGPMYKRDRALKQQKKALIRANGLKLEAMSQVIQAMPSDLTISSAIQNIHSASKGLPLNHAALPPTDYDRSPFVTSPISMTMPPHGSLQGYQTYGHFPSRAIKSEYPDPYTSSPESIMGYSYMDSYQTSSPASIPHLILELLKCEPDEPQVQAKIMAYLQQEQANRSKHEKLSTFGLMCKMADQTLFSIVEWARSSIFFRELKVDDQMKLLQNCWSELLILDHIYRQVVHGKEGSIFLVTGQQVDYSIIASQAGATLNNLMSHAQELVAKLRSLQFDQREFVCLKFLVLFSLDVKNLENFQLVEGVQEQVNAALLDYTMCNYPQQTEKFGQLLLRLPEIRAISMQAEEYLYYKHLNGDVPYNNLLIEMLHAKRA
Protein phosphatase methylesterase 1 (Homo sapiens), sequence (Q9Y570 whole entry, looked up, the tested form may be a part): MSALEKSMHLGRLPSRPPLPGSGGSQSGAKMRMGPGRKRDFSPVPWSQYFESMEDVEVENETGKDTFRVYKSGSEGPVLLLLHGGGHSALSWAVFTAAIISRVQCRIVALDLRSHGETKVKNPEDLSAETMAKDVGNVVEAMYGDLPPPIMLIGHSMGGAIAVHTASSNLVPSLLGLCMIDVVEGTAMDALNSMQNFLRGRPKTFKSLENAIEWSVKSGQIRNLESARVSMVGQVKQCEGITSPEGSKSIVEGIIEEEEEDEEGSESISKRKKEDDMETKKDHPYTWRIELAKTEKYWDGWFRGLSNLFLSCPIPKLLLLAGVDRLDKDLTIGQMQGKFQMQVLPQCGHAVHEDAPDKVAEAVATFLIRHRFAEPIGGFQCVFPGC
Nuclear receptor coactivator 2 (Homo sapiens), sequence (Q15596 whole entry, looked up, the tested form may be a part): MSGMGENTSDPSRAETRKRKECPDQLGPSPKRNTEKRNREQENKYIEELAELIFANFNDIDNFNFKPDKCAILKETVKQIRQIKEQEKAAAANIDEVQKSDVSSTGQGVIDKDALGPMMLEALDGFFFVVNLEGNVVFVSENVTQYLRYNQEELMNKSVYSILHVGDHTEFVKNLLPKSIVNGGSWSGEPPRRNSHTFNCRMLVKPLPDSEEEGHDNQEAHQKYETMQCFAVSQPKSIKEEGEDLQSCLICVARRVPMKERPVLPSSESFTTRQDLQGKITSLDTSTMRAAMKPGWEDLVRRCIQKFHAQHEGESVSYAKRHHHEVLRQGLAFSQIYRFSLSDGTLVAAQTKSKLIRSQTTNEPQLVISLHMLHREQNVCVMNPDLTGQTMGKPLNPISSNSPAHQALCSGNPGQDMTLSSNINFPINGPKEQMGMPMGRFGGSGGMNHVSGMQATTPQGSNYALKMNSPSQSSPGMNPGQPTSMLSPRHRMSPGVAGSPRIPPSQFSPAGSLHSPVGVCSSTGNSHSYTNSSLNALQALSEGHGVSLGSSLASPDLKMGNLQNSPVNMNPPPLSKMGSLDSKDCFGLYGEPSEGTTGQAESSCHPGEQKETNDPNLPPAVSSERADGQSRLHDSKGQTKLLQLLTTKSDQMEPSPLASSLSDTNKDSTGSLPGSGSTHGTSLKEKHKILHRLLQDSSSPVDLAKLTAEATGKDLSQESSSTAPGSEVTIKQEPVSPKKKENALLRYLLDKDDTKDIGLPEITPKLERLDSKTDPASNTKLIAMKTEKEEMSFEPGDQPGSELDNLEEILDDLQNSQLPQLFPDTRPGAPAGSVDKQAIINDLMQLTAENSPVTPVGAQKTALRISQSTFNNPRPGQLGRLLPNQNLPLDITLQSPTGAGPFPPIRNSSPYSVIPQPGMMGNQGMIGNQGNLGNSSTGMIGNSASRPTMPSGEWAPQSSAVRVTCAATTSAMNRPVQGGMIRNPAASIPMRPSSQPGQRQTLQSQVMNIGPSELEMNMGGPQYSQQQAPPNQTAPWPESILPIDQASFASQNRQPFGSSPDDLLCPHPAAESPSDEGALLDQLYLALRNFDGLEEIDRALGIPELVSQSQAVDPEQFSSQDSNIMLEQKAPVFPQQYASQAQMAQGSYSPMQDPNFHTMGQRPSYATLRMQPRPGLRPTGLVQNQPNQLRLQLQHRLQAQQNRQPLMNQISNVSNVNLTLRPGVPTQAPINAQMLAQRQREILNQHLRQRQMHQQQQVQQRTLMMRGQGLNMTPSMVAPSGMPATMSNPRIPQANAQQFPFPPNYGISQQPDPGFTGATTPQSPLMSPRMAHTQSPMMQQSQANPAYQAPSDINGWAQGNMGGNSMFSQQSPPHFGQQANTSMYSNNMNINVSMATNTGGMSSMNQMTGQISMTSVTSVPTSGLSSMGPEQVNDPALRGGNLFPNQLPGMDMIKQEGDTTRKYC
Vasopressin V1a receptor (Homo sapiens), sequence (P37288 whole entry, looked up): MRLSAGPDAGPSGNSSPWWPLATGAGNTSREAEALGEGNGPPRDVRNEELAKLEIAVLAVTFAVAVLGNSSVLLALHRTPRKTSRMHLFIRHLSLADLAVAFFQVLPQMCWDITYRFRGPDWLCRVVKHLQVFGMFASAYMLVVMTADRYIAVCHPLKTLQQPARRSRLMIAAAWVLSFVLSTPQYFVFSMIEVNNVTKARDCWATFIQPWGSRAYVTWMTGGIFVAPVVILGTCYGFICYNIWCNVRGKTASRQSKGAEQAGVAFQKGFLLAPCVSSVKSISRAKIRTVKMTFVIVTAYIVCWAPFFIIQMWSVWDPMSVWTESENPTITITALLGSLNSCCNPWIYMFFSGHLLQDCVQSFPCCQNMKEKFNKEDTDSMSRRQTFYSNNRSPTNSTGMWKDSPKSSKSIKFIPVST

## Nc1ccc(Br)c2c1C(=O)c1ccccc1C2=O
[1]
  inhibition: 21%

## CC(C)c1ccc2[nH]c(O)c(N=NC(=O)c3cccc(S(=O)(=O)N4CCCCC4)c3)c2c1
[1]
  inhibition: 58.3% (active)

## Cn1c(=O)c(Nc2ccc(Cl)cc2)c2c3c(cccc31)C(=O)c1ccccc1-2
[1]
  inhibition: 62.5% (active)

## CCc1ccc(S(=O)(=O)/N=C2\C=C(Nc3ccc(C(=O)O)cc3)C(=O)c3ccccc32)cc1
[1]
  inhibition: 33.3% (active)

## O=C(NCCC1=CCCCC1)C1CCN(S(=O)(=O)c2cccs2)CC1
[1]
  inhibition: 25.6%

## Brc1csc(/C=N/Nc2nc3ccccc3s2)c1
[1]
  inhibition: 45.3% (active)

## COc1ccc(NC(=O)c2c[nH]n3c(=O)cc(C4CCN(C(=O)OC(C)(C)C)CC4)nc23)cc1Cl
[1]
  inhibition: 25.1%

## CC1=NN(c2ccccc2)C(=O)/C1=C/c1c(O)n(-c2ccc(F)cc2)[nH]c1=O
[1]
  inhibition: 52.1% (active)

## Nc1[nH]n(-c2ccccc2)c(=O)c1N=Nc1ccc2c(c1)OCO2
[1]
  inhibition: 39.8% (active)

## Cc1ccc(OCCn2cc(/C=N/NC(=O)c3ccncc3)c3ccccc32)cc1
[1]
  inhibition: 33.5% (active)

## CC(=O)Nc1ccc(Nc2nc(C)c([N+](=O)[O-])c(Nc3ccccc3)n2)cc1
[1]
  inhibition: 19.7%

## CCN(CC)c1nc2c3c(nc4c(c3c1C#N)CC(=O)N4c1ccc(Cl)cc1)NC(C)=N2
[1]
  inhibition: 9.8%

## Cc1ccsc1C=Nc1ccc(O)cc1
[1]
  inhibition: 3.81%

## CC(=O)Cc1cc(O)c2ccccc2c1OC(=O)c1ccc(Br)cc1
[1]
  inhibition: 24.8%

## N=C1CCC(=N)c2c1c(O)c1ccccc1c2O
[1]
  inhibition: 21.1%

## COc1ccc(O)c(/C=N/Nc2nc(C)cc(-c3ccccc3)n2)c1
[1]
  inhibition: 39% (active)

## Cc1cc(C)nc(SCc2ccc(C(=O)N/N=C/c3cccc(O)c3O)cc2)n1
[1]
  inhibition: -47%
[2]
  inhibition: 28.5%
[3]
  inhibition: 38.9% (active)
[4]
  inhibition: 27.1%
[5]
  inhibition: 23.9%

## COc1ccc(S(=O)(=O)/N=C2\C=C(Nc3ccc(O)cc3)C(=O)c3ccccc32)cc1
[1]
  inhibition: 63.2% (active)
[2]
  inhibition: 94.1% (active)
[3]
  inhibition: 92.8% (active)
[4]
  inhibition: 85% (active)
[5]
  inhibition: 90.8% (active)
[6]
  inhibition: 92% (active)
[7]
  inhibition: 107% (active)
[8]
  inhibition: 96.7% (active)
[9]
  inhibition: 97.2% (active)
[10]
  inhibition: 67% (active)
[11]
  inhibition: 73% (active)

## Cc1ccc(C(C)C)c(OCc2ccc(C(=O)N/N=C/c3cccc(O)c3O)cc2)c1
[1]
  inhibition: -4.31%
[2]
  inhibition: 56.2% (active)
[3]
  inhibition: 32.4% (active)
[4]
  inhibition: 40.4%
[5]
  inhibition: 27.9% (active)
[10]
  inhibition: 34.8%
[11]
  inhibition: 83.9% (active)

## CCn1c(CSc2nnc(-c3cccnc3)n2-c2ccccc2C)nc2cc(C(=O)O)ccc21
[1]
  inhibition: 82% (active)

## CCN(CC)S(=O)(=O)c1ccc(N/N=C/c2ccc(O)cc2O)nc1
[1]
  inhibition: 35% (active)
[2]
  inhibition: 68.3% (active)
[3]
  inhibition: 67.3% (active)
[4]
  inhibition: 63.5% (active)
[5]
  inhibition: 58.3% (active)

## O=C(Nc1ccc(OC(F)(F)F)cc1)c1ccc2c(c1)no[n+]2[O-]
[1]
  inhibition: 61.4% (active)
[12]
  inhibition: 69.4% (active)
[10]
  inhibition: -77.2%
[11]
  inhibition: -55.7%

## COc1ccc(OC)c2[nH]c(C(=O)N/N=C/c3ccccc3O)cc12
[1]
  inhibition: -0.45%
[2]
  inhibition: 30.1%
[3]
  inhibition: 39.2% (active)

## N#C/C(=C/c1ccc(N2CCCCC2)o1)C(=O)NCCc1c[nH]c2ccccc12
[1]
  inhibition: 22.2%
[13]
  activation: 33.6% (active)
[14]
  activation: 52.1% (active)
[15]
  inhibition: 150% (active)
[16]
  inhibition: 5.73%

## CC(=O)c1cc(O)c2ccccc2c1O
[1]
  inhibition: 22.5%

## C=CCn1c(SCC(=O)N2CCCC2=O)nc2sc(CC)cc2c1=O
[1]
  inhibition: 11.2%

## Cc1ccc(C(C)C)c(OCc2ccc(C(=O)N/N=C/c3ccc(O)cc3O)cc2)c1
[1]
  inhibition: -0.21%
[2]
  inhibition: 77.2% (active)
[3]
  inhibition: 78.3% (active)
[4]
  inhibition: 67% (active)
[5]
  inhibition: 77% (active)
[6]
  inhibition: 80.8% (active)
[7]
  inhibition: 100% (active)
[8]
  inhibition: 80.9% (active)
[9]
  inhibition: 71.2% (active)
[10]
  inhibition: 20.9%
[11]
  inhibition: 68.3% (active)

## Oc1ccccc1N=Nc1nc(-c2ccccc2)c(-c2ccccc2)[nH]1
[1]
  inhibition: -3.97%
[2]
  inhibition: 81.4% (active)
[3]
  inhibition: 76.4% (active)
[4]
  inhibition: 76.5% (active)
[5]
  inhibition: 71% (active)
[6]
  inhibition: 86.9% (active)
[7]
  inhibition: 98.3% (active)
[8]
  inhibition: 84% (active)
[9]
  inhibition: 65.3% (active)

## Cn1nc(-c2ccccn2)nc2c(=O)n(C)c(=O)nc1-2
[1]
  inhibition: 45.9% (active)
[2]
  inhibition: 74.8% (active)
[3]
  inhibition: 62% (active)
[4]
  inhibition: 3.11%
[5]
  inhibition: 53.1% (active)
[6]
  inhibition: 56.7% (active)
[7]
  inhibition: 58.9% (active)
[8]
  inhibition: 73.7% (active)
[9]
  inhibition: 75.1% (active)
[10]
  inhibition: 13.4%
[11]
  inhibition: 70.7% (active)

## O=C(COC(=O)CCCN1C(=O)c2cccc3cccc(c23)C1=O)Nc1ccc(Cl)cc1
[1]
  inhibition: 22.7%

## CCN1/C(=C/C=C/c2oc3ccc(-c4ccccc4)cc3[n+]2CC)Oc2ccc(-c3ccccc3)cc21
[1]
  inhibition: -81.5%
[2]
  inhibition: 98.3% (active)
[3]
  inhibition: 95.4% (active)
[4]
  inhibition: 71.9% (active)
[5]
  inhibition: 94.2% (active)
[6]
  inhibition: 92.2% (active)
[7]
  inhibition: 110% (active)
[8]
  inhibition: 97.2% (active)
[9]
  inhibition: 96.4% (active)
